Where a chain is given by its changes, count along the chain named.

Common to all, as to assay: PBM; 200 nM protein, PBS
What all share (conditions): dsDNA, one strand shown

Assay [1] deals with SHOX (Homo sapiens, UniProt O15266 103-189).
Assay [2] deals with T1, VENTX (Homo sapiens, UniProt O95231 78-163, R121Q).
T1 sequence: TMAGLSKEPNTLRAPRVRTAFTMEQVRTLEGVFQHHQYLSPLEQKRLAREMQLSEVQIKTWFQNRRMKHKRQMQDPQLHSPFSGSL

The target of assay [3] is T2, VENTX (Homo sapiens, UniProt O95231 78-163).
T2 sequence: T1 sequence with Q44R

Assay [4] deals with HOXA7 (Homo sapiens, UniProt P31268 116-202).
Chain of HOXA7 (Homo sapiens, UniProt P31268 116-202) (P31268 116-202): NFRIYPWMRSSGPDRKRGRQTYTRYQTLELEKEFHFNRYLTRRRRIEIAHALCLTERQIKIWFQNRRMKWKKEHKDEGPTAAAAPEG
In assay [5] the target is ALX4 (Homo sapiens, UniProt Q9H161 200-286).
Chain of ALX4 (Homo sapiens, UniProt Q9H161 200-286) (Q9H161 200-286): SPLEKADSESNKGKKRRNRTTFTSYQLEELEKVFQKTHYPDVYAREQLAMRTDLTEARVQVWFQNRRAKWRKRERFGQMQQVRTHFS
The target in assay [6] is T3, VENTX (Homo sapiens, UniProt O95231 78-163, Y115F).
T3 sequence: T1 sequence with Y38F, Q44R

The target of assay [7] is ALX4 (Homo sapiens, UniProt Q9H161 200-286, Q225E).
Chain of ALX4 (Homo sapiens, UniProt Q9H161 200-286, Q225E) (Q9H161 200-286 Q225E): as the sequence (Q9H161 200-286) above, with Q26E counted along it
For assay [8], the target named is SHOX (Homo sapiens, UniProt O15266 103-189, R173C).
Chain of SHOX (Homo sapiens, UniProt O15266 103-189, R173C) (O15266 103-189 R173C): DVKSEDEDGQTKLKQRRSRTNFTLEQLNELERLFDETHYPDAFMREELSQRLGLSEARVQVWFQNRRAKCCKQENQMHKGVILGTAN
Assay [9] addresses VAX1 (Homo sapiens, UniProt Q5SQQ9 86-172).
In assay [10] the target is VAX1 (Homo sapiens, UniProt Q5SQQ9 86-172, T142I).
Chain of VAX1 (Homo sapiens, UniProt Q5SQQ9 86-172, T142I) (Q5SQQ9 86-172 T142I): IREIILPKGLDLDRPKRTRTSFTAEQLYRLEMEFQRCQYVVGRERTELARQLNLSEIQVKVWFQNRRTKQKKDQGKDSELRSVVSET
Assay [11] addresses HOXA7 (Homo sapiens, UniProt P31268 116-202, W177C).
Assay [12] deals with VAX1 (Homo sapiens, UniProt Q5SQQ9 86-172, K157R).
Chain of VAX1 (Homo sapiens, UniProt Q5SQQ9 86-172, K157R) (Q5SQQ9 86-172 K157R): as the sequence (Q5SQQ9 86-172 T142I) above, with I57T, K72R counted along it
Assay [13] has as its target T4, PAX4 (Homo sapiens, UniProt O43316 9-242, R200K).
T4 sequence: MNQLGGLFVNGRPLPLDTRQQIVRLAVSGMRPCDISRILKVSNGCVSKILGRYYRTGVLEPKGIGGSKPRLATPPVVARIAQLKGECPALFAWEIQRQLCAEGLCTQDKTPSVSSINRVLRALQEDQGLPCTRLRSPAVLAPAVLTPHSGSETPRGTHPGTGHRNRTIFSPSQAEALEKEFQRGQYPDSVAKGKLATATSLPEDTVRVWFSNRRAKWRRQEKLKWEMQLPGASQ

For assay [14], the target named is T5, PAX4 (Homo sapiens, UniProt O43316 9-242).
T5 sequence: T4 sequence with K192R

Assay [15] concerns the target T6, PAX4 (Homo sapiens, UniProt O43316 9-242, R200Q).
T6 sequence: T4 sequence with K192Q

Assay [16] addresses T7, PAX4 (Homo sapiens, UniProt O43316 9-242, F177V).
T7 sequence: T4 sequence with F169V, K192R

For assay [17], the target named is T8, PAX4 (Homo sapiens, UniProt O43316 9-242, F177Y).
T8 sequence: T4 sequence with F169Y, K192R

The target of assay [18] is T9, PAX4 (Homo sapiens, UniProt O43316 9-242, R227W).
T9 sequence: T4 sequence with K192R, R219W

The target in assay [19] is HOXB9 (Homo sapiens, UniProt P17482 171-250, T197M).
Chain of HOXB9 (Homo sapiens, UniProt P17482 171-250, T197M) (P17482 171-250 T197M): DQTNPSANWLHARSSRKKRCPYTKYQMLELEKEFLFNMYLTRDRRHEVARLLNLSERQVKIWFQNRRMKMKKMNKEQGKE
Assay [20] has as its target HOXA2 (Homo sapiens, UniProt O43364 129-215, R185T).
Assay [21] concerns the target HOXB9 (Homo sapiens, UniProt P17482 171-250).
Assay [22] addresses ALX3 (Homo sapiens, UniProt O95076 139-225, N203Q).
The target in assay [23] is HOXD13 (Homo sapiens, UniProt P35453 263-343, T313R).
Chain of HOXD13 (Homo sapiens, UniProt P35453 263-343, T313R) (P35453 263-343 T313R): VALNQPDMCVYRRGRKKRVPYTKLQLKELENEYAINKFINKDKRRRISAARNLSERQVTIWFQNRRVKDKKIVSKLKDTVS
The target in assay [24] is HOXA2 (Homo sapiens, UniProt O43364 129-215, R185K).
Chain of HOXA2 (Homo sapiens, UniProt O43364 129-215, R185K) (O43364 129-215 R185K): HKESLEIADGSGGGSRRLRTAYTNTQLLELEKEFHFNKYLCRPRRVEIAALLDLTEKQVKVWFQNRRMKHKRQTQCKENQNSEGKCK
Assay [25] addresses HOXD13 (Homo sapiens, UniProt P35453 263-343).
Assay [26] deals with ALX3 (Homo sapiens, UniProt O95076 139-225).
Chain of ALX3 (Homo sapiens, UniProt O95076 139-225) (O95076 139-225): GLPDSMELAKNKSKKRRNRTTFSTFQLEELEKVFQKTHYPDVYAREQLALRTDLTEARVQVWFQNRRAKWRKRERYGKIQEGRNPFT
Assay [27] deals with ALX3 (Homo sapiens, UniProt O95076 139-225, L168Q).
Chain of ALX3 (Homo sapiens, UniProt O95076 139-225, L168Q) (O95076 139-225 L168Q): as the sequence (O95076 139-225) above, with L30Q counted along it
The target of assay [28] is HOXD13 (Homo sapiens, UniProt P35453 263-343, T313A).
Chain of HOXD13 (Homo sapiens, UniProt P35453 263-343, T313A) (P35453 263-343 T313A): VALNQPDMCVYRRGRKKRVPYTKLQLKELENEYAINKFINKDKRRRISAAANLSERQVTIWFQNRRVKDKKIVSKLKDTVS
The target in assay [29] is HOXB9 (Homo sapiens, UniProt P17482 171-250, R186Q).
Chain of HOXB9 (Homo sapiens, UniProt P17482 171-250, R186Q) (P17482 171-250 R186Q): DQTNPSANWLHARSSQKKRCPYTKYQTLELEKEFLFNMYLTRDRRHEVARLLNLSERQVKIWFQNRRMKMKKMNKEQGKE
Assay [30] deals with ALX3 (Homo sapiens, UniProt O95076 139-225, L168V).
Chain of ALX3 (Homo sapiens, UniProt O95076 139-225, L168V) (O95076 139-225 L168V): as the sequence (O95076 139-225) above, with L30V counted along it
The target of assay [31] is HOXA2 (Homo sapiens, UniProt O43364 129-215, Y150S).
Chain of HOXA2 (Homo sapiens, UniProt O43364 129-215, Y150S) (O43364 129-215 Y150S): as the sequence (O43364 129-215 R185K) above, with Y22S, K57R counted along it
For assay [32], the target named is ALX3 (Homo sapiens, UniProt O95076 139-225, N203S).
Chain of ALX3 (Homo sapiens, UniProt O95076 139-225, N203S) (O95076 139-225 N203S): as the sequence (O95076 139-225) above, with N65S counted along it
Assay [33] deals with HOXA2 (Homo sapiens, UniProt O43364 129-215).
Chain of HOXA2 (Homo sapiens, UniProt O43364 129-215) (O43364 129-215): as the sequence (O43364 129-215 R185K) above, with K57R counted along it

Chain of SHOX (Homo sapiens, UniProt O15266 103-189) (O15266 103-189): as the sequence (O15266 103-189 R173C) above, with C71R counted along it
Chain of HOXA7 (Homo sapiens, UniProt P31268 116-202, W177C) (P31268 116-202 W177C): as the sequence (P31268 116-202) above, with W62C counted along it
Chain of VAX1 (Homo sapiens, UniProt Q5SQQ9 86-172) (Q5SQQ9 86-172): as the sequence (Q5SQQ9 86-172 T142I) above, with I57T counted along it
Chain of HOXA2 (Homo sapiens, UniProt O43364 129-215, R185T) (O43364 129-215 R185T): as the sequence (O43364 129-215 R185K) above, with K57T counted along it
Chain of ALX3 (Homo sapiens, UniProt O95076 139-225, N203Q) (O95076 139-225 N203Q): as the sequence (O95076 139-225) above, with N65Q counted along it
Chain of HOXD13 (Homo sapiens, UniProt P35453 263-343) (P35453 263-343): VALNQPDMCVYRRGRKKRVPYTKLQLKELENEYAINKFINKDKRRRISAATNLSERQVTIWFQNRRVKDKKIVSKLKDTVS
Chain of HOXB9 (Homo sapiens, UniProt P17482 171-250) (P17482 171-250): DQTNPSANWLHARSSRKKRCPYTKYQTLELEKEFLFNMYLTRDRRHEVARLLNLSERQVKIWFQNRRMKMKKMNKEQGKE

As for CCGGTCTC, the binding signal with SHOX [1] is 7.18 upbm affinity estimate (log intensity, higher = more binding, comparable within an allelic series); with VENTX [2], 8.15 upbm affinity estimate (log intensity, higher = more binding, comparable within an allelic series); with VENTX [3] it was 8.23 upbm affinity estimate (log intensity, higher = more binding, comparable within an allelic series); with HOXA7 [4] it was 8.45 upbm affinity estimate (log intensity, higher = more binding, comparable within an allelic series); with ALX4 [5] it was 8.33 upbm affinity estimate (log intensity, higher = more binding, comparable within an allelic series); with VENTX [6], 8.1 upbm affinity estimate (log intensity, higher = more binding, comparable within an allelic series). The binding signal is 8.34 upbm affinity estimate (log intensity, higher = more binding, comparable within an allelic series) in the assay with ALX4 [7]; 7.23 upbm affinity estimate (log intensity, higher = more binding, comparable within an allelic series) with SHOX [8]; 7.31 upbm affinity estimate (log intensity, higher = more binding, comparable within an allelic series) in the assay with VAX1 [9]; 7.3 upbm affinity estimate (log intensity, higher = more binding, comparable within an allelic series) in the assay with VAX1 [10]; 8.44 upbm affinity estimate (log intensity, higher = more binding, comparable within an allelic series) in the assay with HOXA7 [11]; 7.04 upbm affinity estimate (log intensity, higher = more binding, comparable within an allelic series) with VAX1 [12].

ATATAGAG: the binding signal in the assay with SHOX [1] was 8.28 upbm affinity estimate (log intensity, higher = more binding, comparable within an allelic series).

Consider GGGCAGAC, for which the binding signal was 7.12 upbm affinity estimate (log intensity, higher = more binding, comparable within an allelic series) with SHOX [1]; 7.99 upbm affinity estimate (log intensity, higher = more binding, comparable within an allelic series) with VENTX [2]; 8.2 upbm affinity estimate (log intensity, higher = more binding, comparable within an allelic series) in the assay with VENTX [3]; 9.48 upbm affinity estimate (log intensity, higher = more binding, comparable within an allelic series) with PAX4 [13]; 8.13 upbm affinity estimate (log intensity, higher = more binding, comparable within an allelic series) with VENTX [6]; 9.45 upbm affinity estimate (log intensity, higher = more binding, comparable within an allelic series) with PAX4 [14]. Moreover, the binding signal was 9.48 upbm affinity estimate (log intensity, higher = more binding, comparable within an allelic series) with PAX4 [15]; 7.25 upbm affinity estimate (log intensity, higher = more binding, comparable within an allelic series) in the assay with SHOX [8]; 9.22 upbm affinity estimate (log intensity, higher = more binding, comparable within an allelic series) in the assay with PAX4 [16]; 9.21 upbm affinity estimate (log intensity, higher = more binding, comparable within an allelic series) with PAX4 [17]; 9.33 upbm affinity estimate (log intensity, higher = more binding, comparable within an allelic series) in the assay with PAX4 [18].

For the sequence CCCACGGC, the binding signal with SHOX [1] is 6.91 upbm affinity estimate (log intensity, higher = more binding, comparable within an allelic series); with VENTX [2] it was 7.88 upbm affinity estimate (log intensity, higher = more binding, comparable within an allelic series); in the assay with HOXB9 [19] it was 8.38 upbm affinity estimate (log intensity, higher = more binding, comparable within an allelic series); with VENTX [3], 7.71 upbm affinity estimate (log intensity, higher = more binding, comparable within an allelic series); with HOXA7 [4] it was 8.48 upbm affinity estimate (log intensity, higher = more binding, comparable within an allelic series); in the assay with VENTX [6], 7.87 upbm affinity estimate (log intensity, higher = more binding, comparable within an allelic series). In addition, the binding signal was 7.17 upbm affinity estimate (log intensity, higher = more binding, comparable within an allelic series) in the assay with HOXA2 [20]; 8.1 upbm affinity estimate (log intensity, higher = more binding, comparable within an allelic series) in the assay with HOXB9 [21]; 7.69 upbm affinity estimate (log intensity, higher = more binding, comparable within an allelic series) with ALX3 [22]; 9.39 upbm affinity estimate (log intensity, higher = more binding, comparable within an allelic series) with HOXD13 [23]; 7.08 upbm affinity estimate (log intensity, higher = more binding, comparable within an allelic series) with SHOX [8]; 10 upbm affinity estimate (log intensity, higher = more binding, comparable within an allelic series) in the assay with HOXA2 [24]. Further, the binding signal with HOXD13 [25] is 9.4 upbm affinity estimate (log intensity, higher = more binding, comparable within an allelic series); in the assay with ALX3 [26], 7.64 upbm affinity estimate (log intensity, higher = more binding, comparable within an allelic series); with VAX1 [9] it was 6.92 upbm affinity estimate (log intensity, higher = more binding, comparable within an allelic series); in the assay with ALX3 [27], 7.79 upbm affinity estimate (log intensity, higher = more binding, comparable within an allelic series); with HOXD13 [28] it was 9.58 upbm affinity estimate (log intensity, higher = more binding, comparable within an allelic series); in the assay with HOXB9 [29], 8.18 upbm affinity estimate (log intensity, higher = more binding, comparable within an allelic series). Moreover, the binding signal with ALX3 [30] was 7.77 upbm affinity estimate (log intensity, higher = more binding, comparable within an allelic series); with VAX1 [10], 6.93 upbm affinity estimate (log intensity, higher = more binding, comparable within an allelic series); in the assay with HOXA2 [31], 10.4 upbm affinity estimate (log intensity, higher = more binding, comparable within an allelic series); with HOXA7 [11], 8.45 upbm affinity estimate (log intensity, higher = more binding, comparable within an allelic series); with ALX3 [32], 7.71 upbm affinity estimate (log intensity, higher = more binding, comparable within an allelic series); in the assay with HOXA2 [33], 7.04 upbm affinity estimate (log intensity, higher = more binding, comparable within an allelic series). For the same sequence, in the assay with VAX1 [12], the binding signal was 6.78 upbm affinity estimate (log intensity, higher = more binding, comparable within an allelic series).

Values taken from article PMC11006913.
